# Rows were chosen to be rich in hits. Some 0.9% of all compounds tested hit in one or more screens of this group.
# SRC1 TRFRET art: flags TR-FRET format artefacts in PPARgamma SRC-1 recruitment agonist screen; 99,000 tested, 0.34% active; TR-FRET detection artefact counter-screen, emission ratio; active compounds read high; TR-FRET ratio at 8 µM; in the data active = TR-FRET ratio above about 2300
# PPARg SRC1 recr: PPARgamma-driven SRC-1 recruitment agonism | PPARgamma-SRC-1 coactivator recruitment biochemical assay | activation, % at 8 µM | 200,000 tested, 0.41% active | P37231; in the data active = activation above about 19%
# Target sequence (P37231 whole entry, looked up): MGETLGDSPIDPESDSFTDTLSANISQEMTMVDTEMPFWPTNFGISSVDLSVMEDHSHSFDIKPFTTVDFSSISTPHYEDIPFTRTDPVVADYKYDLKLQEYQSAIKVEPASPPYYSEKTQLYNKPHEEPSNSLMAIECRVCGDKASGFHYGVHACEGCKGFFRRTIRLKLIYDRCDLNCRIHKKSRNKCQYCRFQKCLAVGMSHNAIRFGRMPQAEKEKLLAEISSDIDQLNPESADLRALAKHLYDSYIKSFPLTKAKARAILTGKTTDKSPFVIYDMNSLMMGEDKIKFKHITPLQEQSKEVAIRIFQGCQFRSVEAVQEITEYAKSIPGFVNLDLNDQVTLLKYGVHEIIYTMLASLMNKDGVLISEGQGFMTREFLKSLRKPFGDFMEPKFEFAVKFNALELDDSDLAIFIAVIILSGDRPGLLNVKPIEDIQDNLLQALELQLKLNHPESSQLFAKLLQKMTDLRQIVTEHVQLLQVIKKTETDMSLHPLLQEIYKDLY
# SRC3 TRFRET art: TR-FRET artefact, counter-screen to PPARgamma/SRC-3 agonist assay. TR-FRET ratio at 8 µM. AID 1048. 99,000 tested, 0.39% active. PPARgamma/SRC-3 format; active compounds read high
# SRC2 TRFRET art: counter-screen for PPARgamma SRC-2 recruitment agonists: TR-FRET artefact | TR-FRET ratio at 8 µM | active compounds read high | 200,000 tested, 0.4% active
# PPARg SRC-2 ag: promotes SRC-2 coactivator recruitment by human PPARgamma | PPARgamma LBD-SRC-2 recruitment, biochemical | activation, % at 8 µM | 200,000 tested, 0.34% active | AID 1032; in the data active = activation above about 22%
# PPARg SRC3 recr: PPARgamma-driven SRC-3 recruitment agonism | biochemical PPARgamma/SRC-3 coactivator recruitment assay | P37231 | activation, % at 8 µM | 200,000 tested, 0.26% active | AID 731; in the data active = activation above about 23%
# Numbers stand for hits; i = inactive; nt = not tested or not shown; + = active, no number. Cut-off read from the data, not from the text of the source, unless noted: active = TR-FRET ratio above about 2000; inactive = the rest.
SMILES,SRC1 TRFRET art,PPARg SRC1 recr,SRC3 TRFRET art,SRC2 TRFRET art,PPARg SRC-2 ag,PPARg SRC3 recr
Cc1c(C(=O)NC(C(C)C)C(C)C)cccc1[N+](=O)[O-],i,i,i,i,i,i
O=C(Nc1nc(-c2cccs2)cs1)c1cccc(S(=O)(=O)N2CCCCCC2)c1,nt,i,nt,2098,i,i
Cc1cc(C(=O)N/N=C/c2cn[nH]c2-c2ccccc2)cs1,i,i,i,i,25,i
N#Cc1ccccc1Sc1ccccc1C(=O)OCC(=O)NC12CC3CC(CC(C3)C1)C2,2330,i,3416,2682,i,i
COc1cnn(-c2ccccc2)c(=O)c1SCc1ccc(Cl)cc1Cl,nt,i,nt,i,i,i
O=C(c1cn(-c2ccccc2)nc1-c1cccs1)N1CCN(c2ccc(F)cc2)CC1,nt,i,nt,2165,i,i
Cc1nnc(SCc2ccccc2)n1N,i,22,i,i,i,i
O=C(CSc1ncnc2c1cnn2CCc1ccccc1)Nc1cccc(C(F)(F)F)c1,nt,i,nt,i,i,i
CC(C)Cc1nc(Cl)c(C#N)c2c1CCCC2,i,i,2298,i,i,i
C#CCn1c(=NC(=O)c2cc(Cl)sc2Cl)sc2cc(S(N)(=O)=O)ccc21,i,i,2182,2016,i,i
O=C(N/N=C/C=C\c1ccccc1[N+](=O)[O-])c1ccco1,i,i,i,1978,i,i
COC1=CCC2([N+](=O)[O-])CN(CCO)CC1([N+](=O)[O-])C2 (configuration not stated),i,i,i,i,i,i
COC(=O)c1ccc2nc(NC(=O)C(C)(C)C)sc2c1,i,i,i,i,i,i
CCOC(=O)N1CCN(C(=O)CN(c2ccc3c(c2)OCO3)S(C)(=O)=O)CC1,nt,i,nt,i,i,i
O=C(Nc1cc(S(=O)(=O)N2CCOCC2)ccc1N1CCCC1)c1ccc2c(c1)S(=O)(=O)c1ccccc1C2=O,i,i,i,1978,i,i
Cc1ccc(-n2nc3c(c2NC(=O)c2c(-c4ccccc4Cl)noc2C)CSC3)cc1,nt,i,nt,i,i,i
Cc1nn2c(c1-c1ccc(Cl)cc1)N=C(c1ccco1)CC2c1ccccc1 (configuration not stated),nt,i,nt,i,i,i
CC(C)c1ccc(/C=C/C(=O)n2nnc3ccccc32)cc1,nt,i,nt,i,i,i
Cc1cccc(Nc2nnc(SCC(=O)c3ccc(Br)s3)s2)c1C,i,i,2057,i,i,i
COc1cnn(-c2ccc(C)cc2)c(=O)c1SCc1ccccc1,nt,i,nt,i,i,i
O=C(Nc1nnc(C(F)(F)F)s1)c1ccc(Br)s1,i,i,2443,2104,i,i
Cc1ccc(Sc2cnn(-c3ccccc3)c(=O)c2Cl)cc1,nt,i,nt,2023,i,i
CC(=O)Nc1ccc(OC(F)(F)C(F)C(F)(F)F)c(NC(C)=O)c1 (configuration not stated),nt,i,nt,i,i,i
O=C(Nc1ccncc1)c1cn(-c2ccccc2)nc1-c1cccs1,nt,i,nt,i,i,i
O=C(NCCc1ccc(Cl)cc1)C1CCN(c2ncccn2)CC1,i,i,i,i,i,i
SMILES,SRC1 TRFRET art,PPARg SRC1 recr,SRC3 TRFRET art,SRC2 TRFRET art,PPARg SRC-2 ag,PPARg SRC3 recr
CC(OC(=O)CC(NC(=O)c1ccccc1Cl)c1ccccc1)C(=O)Nc1cccc(Cl)c1Cl (configuration not stated),i,i,i,i,i,i
COc1cc2[nH]c(=O)n(CCCCCC(=O)NCCc3c[nH]c4ccccc34)c(=O)c2cc1OC,nt,i,nt,i,i,i
CCCc1[nH]nc2c1C(c1ccc(OCCN3CCOCC3)c(OC)c1)C(C#N)=C(N)O2 (configuration not stated),i,i,i,i,i,i
CCn1c(-c2nn(C)cc2Cl)n[nH]c1=S,i,i,i,i,i,i
N#Cc1c(SCC(N)=O)nc2c(c1-c1ccc(OCc3ccccc3)cc1)CCCC2,nt,63,nt,i,i,71
[O-]/[N+](=C\c1ccncc1)c1ccccc1,nt,i,nt,i,i,i
O=C(CSc1nnc(Cc2csc(Nc3cccc(Cl)c3)n2)o1)N1CCc2ccccc21,nt,i,nt,2013,i,i
O=C(Nc1nc(-c2ccc(S(=O)(=O)N3CCOCC3)cc2)cs1)c1ccccc1,nt,i,nt,2397,i,i
CCCCNC(=O)CSc1nc2ccccc2n1S(=O)(=O)c1ccc(Br)cc1,i,i,i,1974,i,i
Cc1nc(-c2ccc(Br)cc2)ccc1C(=O)O,i,i,i,i,i,i
CC(C)(C)NC(=O)NC(=O)COC(=O)c1ccc(OC(F)(F)F)cc1,i,i,i,i,i,i
CC(=O)NCc1ccc(S(=O)(=O)NC(C(=O)O)C(C)C)cc1 (configuration not stated),i,i,i,i,i,i
O=C(Nc1ccc2oc(-c3ccccc3)nc2c1)c1ccccc1F,nt,i,nt,i,i,i
CCc1cc2cc(C(=O)Nc3ccc(C)cc3)sc2s1,nt,i,nt,i,24,i
N/C(=N\OC(=O)COc1ccc(Br)cc1)c1cccnc1,i,i,i,i,i,i
O=C(CCN1C(=O)c2ccccc2C1=O)Nc1ccc(-c2nc3ccccc3o2)cc1,nt,19,nt,i,i,i
CCOC(=O)C1C(=O)C=C(c2ccc(C)cc2)CC1c1ccccc1 (configuration not stated),i,i,i,2001,i,i
Cc1cc(C(=O)N/N=C/c2cccc([N+](=O)[O-])c2O)n[nH]1,i,i,2114,i,i,i
COc1ccc(OC)c2c1sc(=NC(=O)C(C)(C)C)n2C,nt,i,nt,4080,120.7,31.8
Cc1ccc2c(C(=O)N3CCN(c4ccccc4)CC3)cc(-c3cccnc3)nc2c1C,2369,i,i,i,i,i
Cc1nc2ccc(NC(=O)c3ccc(Cl)c(S(=O)(=O)N(C)c4ccccc4)c3)cc2s1,i,i,2532,i,i,i
CCOC(=O)C1=C(C)Nc2ccccc2N=C1NC(=O)C(c1ccccc1)c1ccccc1,i,i,2077,i,i,i
Cc1cc(C)c(C(=O)CSc2nnc(-c3ccccc3Br)o2)cc1C,nt,26.9,nt,i,i,i
CCCN(CCC)CC(=O)Nc1cccc2c1OCO2,nt,i,nt,i,i,i
C=CCn1c(=NC(=O)c2cc(-c3cccs3)nc3ccccc23)sc2cc(S(N)(=O)=O)ccc21,i,i,2319,i,i,i
SMILES,SRC1 TRFRET art,PPARg SRC1 recr,SRC3 TRFRET art,SRC2 TRFRET art,PPARg SRC-2 ag,PPARg SRC3 recr
CCn1c(O)c(C=Nc2ccccc2)oc1=S,nt,i,nt,1976,i,i
CSc1nc2sccc2c(=O)[nH]1,i,i,i,i,i,i
O=C(c1cc(-c2cccs2)nc2ccccc12)N1CCN(S(=O)(=O)c2cccc(F)c2)CC1,nt,i,nt,2309,i,i
N=c1c(C(=O)NCC2CCCO2)cc2c(=O)n3ccccc3nc2n1Cc1cccnc1 (configuration not stated),i,i,i,i,i,i
CCC(=O)NC(=S)Nc1ccc(NC(=S)NC(=O)c2ccccc2)cc1,2679,24,i,i,i,i
COC(=O)c1cc(Br)c(=O)n(-c2ccccn2)c1,nt,i,nt,i,i,i
